# High-throughput results (PubChem BioAssay)
# p53 reactivation: mutant p53 re-activation in reporter cells; 320,000 tested, 0.063% active; H1299 p53-A138V BP100-luciferase reporter, luminescence, 24 h; Potency, µM (series often up to 92.2 µM), hits mostly activators; further: nearly all actives have a fitted effect of over 45% in size
#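 p53-null H1299 cells stably carrying temperature-sensitive p53-A138V and a BP100-luciferase reporter were pinned with compounds (4-point, 1:5 series) and held 24 hrs at 37 deg C. Luminescence was read 10 min after detection reagent.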
# LDHA block: LDHA (human) enzyme inhibition | purified LDHA, NADH/diaphorase-resazurin fluorescence; stronger effect = lower value | activity change, % (values are at about 110 or 230 µM) | 480,000 tested, 0.15% active | AID 1347041; in the data active means activity change below about -30%; inconclusive means mostly about -25% to -30%
#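 Enzyme activity of human lactate dehydrogenase 5 (2 nM; 0.06 mM NADH, 0.2 mM pyruvate, 5 min, RT) is measured via a resazurin/diaphorase fluorescence readout of residual NADH.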
# HEK293 tox: cytotoxicity counter-screen for GLP-1 receptor inverse agonists; AID 624418; Potency, µM (titrated, usually from 38.3 µM), usual class: inhibitors; HEK293 cAMP-luciferase reporter cells, luminescence, 24 h; 410,000 tested, 0.13% active;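 further: loss of luciferase light is scored as toxicity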
#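 Luminescence readout: signal drop marks cytotoxicity. Plated cells grew 12 h at 37 °C, 5% CO2, received 23 nL compound for 24 h, then got luciferase reagent, read after 12 min at RT.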
# GLP1R inv ag: GLP-1 receptor (human) inverse agonism | 410,000 tested, 1.6% active | HEK293 GLP-1R CRE-luciferase, luminescence, 24 h; GLP-1R form is constitutively active | P43220 | Potency, µM (series often up to 38.3 µM), most hits filed as inhibitors; further: nearly all actives have a fitted effect of over 55% in size
# Target sequence (P43220 whole entry, looked up): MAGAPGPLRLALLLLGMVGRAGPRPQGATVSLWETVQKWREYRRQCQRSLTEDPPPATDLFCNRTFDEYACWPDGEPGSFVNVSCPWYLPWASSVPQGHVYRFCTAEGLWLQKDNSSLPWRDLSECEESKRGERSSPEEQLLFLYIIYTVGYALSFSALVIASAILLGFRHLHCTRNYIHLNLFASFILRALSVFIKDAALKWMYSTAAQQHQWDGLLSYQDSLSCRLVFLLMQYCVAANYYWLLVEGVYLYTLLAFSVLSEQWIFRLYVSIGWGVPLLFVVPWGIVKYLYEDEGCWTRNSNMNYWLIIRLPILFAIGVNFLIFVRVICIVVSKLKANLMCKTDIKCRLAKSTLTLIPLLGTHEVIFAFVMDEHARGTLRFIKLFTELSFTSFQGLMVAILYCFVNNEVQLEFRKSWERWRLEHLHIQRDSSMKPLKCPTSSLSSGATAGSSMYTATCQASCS
#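 HEK293 cells stably co-expressing a cAMP-responsive luciferase reporter and constitutively active GLP-1R were seeded, incubated 12 h, then exposed to compounds for 24 h at 37 C. Luminescence was read 12 min after detection reagent; inverse agonists lower signal.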
# ClpP mod: qHTS Assay for Activators of ClpP; purified B. subtilis ClpP, FRET peptide cleavage, 20 min; AID 651965, 2013; 340,000 tested, 1.9% active; Potency, µM (series often up to 57.5 µM); active means well fitted falling curve with a large enough effect; inconclusive means small, poorly fitted or top-dose-only effect; inactive means no such curve, though single readings can be large or run the other way; further: the source files actives as falling curves though it sought activators and does not explain the sign; nearly all actives have a fitted effect of over 65% in size
# Target sequence (P80244 whole entry, looked up): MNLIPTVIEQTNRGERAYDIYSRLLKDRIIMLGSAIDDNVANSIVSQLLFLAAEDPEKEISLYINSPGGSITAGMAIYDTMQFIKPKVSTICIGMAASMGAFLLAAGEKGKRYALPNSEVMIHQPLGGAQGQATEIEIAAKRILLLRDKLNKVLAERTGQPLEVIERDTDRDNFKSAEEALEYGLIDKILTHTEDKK
#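 Purified B. subtilis ClpP, 10 microg/mL final in Tris/HCl pH8 with KCl, BSA, glycerol and Tween-20, cleaved an Abz/nitrotyrosine-quenched decapeptide. Fluorescence (ex 320, em 430) was read at 0 and 20 min at room temperature. Delta was normalized to 5.8 microM ADEP and DMSO/no-enzyme controls.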
# GLP-1R agonist: GLP-1 receptor (human) agonism. Potency, µM (titrated, usually from 45.6 µM), hits mostly activators. 380,000 tested, 0.007% active. HEK293 GLP-1R CRE-luciferase, luminescence, 4-6 h; cells express a hypersensitive GLP-1R form. AID 624172
# Hits are given with their value; i = inactive; ? = inconclusive; nt = no result given; [ ] = another dose, or the depositor's remark. This is a sample that favours compounds with a hit; in the whole collection about 2.9% have one here. Unless noted, the call rests on the fitted dose curve; in most records, active means well fitted curve in the direction sought with a large enough effect; inconclusive means small, poorly fitted or top-dose-only effect, or another doubt; inactive means no such curve, though single readings can be large; an effect the other way counts as inactive or inconclusive.
SMILES,p53 reactivation,LDHA block,HEK293 tox,GLP1R inv ag,ClpP mod,GLP-1R agonist
CC(C)C(=O)Nc1nc(-c2ccc(S(=O)(=O)N3CCOCC3)cc2)cs1,i,i,i,i,31.6µM,i
Cc1ccc(S(=O)(=O)Nc2nc3ccccc3nc2Nc2ccc3c(c2)OCO3)cc1C,nt,i,nt,nt,nt,nt
Cc1ccc2ncccc2c1NS(=O)(=O)c1ccccc1,i,i,i,i,i,i
O=C(Nc1ccccc1F)N(CCCN1CCOCC1)Cc1cc2cc3c(cc2[nH]c1=O)OCCO3,i,i,i,i,20µM,i
Nc1nc(-c2ccc(Cl)cc2)c(S(=O)(=O)c2ccccc2)s1,i,i,i,8.9µM,i,i
Cc1c(C(=O)NCC(c2ccco2)N2CCCC2)sc2ccccc12 (centres undefined),i,i,i,8.9µM,nt,i
Cc1ccc(S(=O)(=O)NNC(=O)C2CCCCC2)cc1,i,i,i,i,nt,i
N#CCCN1CCN(Cc2cc(-c3ccccc3)ccc2O)CC1,i,i,i,i,i,i
CCOC(=S)SCC(=O)Nc1nc(-c2ccc(Br)cc2)cs1,?,i,5µM,i,i,i
Cc1ccc(SCc2nc(-c3cccnc3)no2)cc1,i,i,i,i,i,i
CC(C)CNC(=S)NC(=O)c1ccc([N+](=O)[O-])cc1,i,i,?,10µM,i,i
O=C(CC(c1ccccc1)c1ccccc1)Nc1ccc(Cl)cn1,i,i,?,5.01µM,i,i
O=C(CSc1ccc(Cl)cc1)Nc1ccc(-c2nc3ccccc3[nH]2)cc1,i,i,i,?,25.1µM,i
CCCCCC1CC1C(=O)N/N=C/c1ccc(N(C)C)cc1 (centres undefined),i,i,i,7.9µM,35µM,i
COc1ccc(N(Cc2cc3cc(OC)ccc3[nH]c2=O)C(=O)C2CCCO2)cc1 (centres undefined),i,i,i,i,17.8µM,i
COc1cccc(N/C(SCc2ccccc2F)=C(/C#N)C(=O)NCc2cccs2)c1,i,i,i,5µM,i,i
CCOc1ccc(-c2nc(C#N)c(N3CCN(CC)CC3)o2)cc1,i,i,i,i,10µM,i
CCc1cc2c(=O)c(-c3cnn(-c4ccccc4)c3)coc2c(CN2CCOCC2)c1O,i,i,i,i,?,i
O=C(CNc1ccc2ccccc2c1)N/N=C/c1ccc(OC(=O)/C=C/c2ccco2)cc1,i,i,i,?,nt,i
COc1ccccc1C(=O)COC(=O)C1(C)CC1(Cl)Cl (centres undefined),i,i,i,10µM,i,i
COc1ccccc1N1CCN(c2ncc(C(=O)N3CCN(c4cccc(Cl)c4)CC3)c3ccccc23)CC1,i,i,i,?,nt,i
CCN1C(=O)c2ccccc2Sc2ccc(C(=O)NCCCN3CCCCC3)cc21,i,i,i,13µM,i,i
COC(=O)c1ccc(COc2ccc3c4c(c(=O)oc3c2)CCCC4)o1,nt,i,nt,nt,nt,nt
C=C1C2(C(=O)N/N=C/c3ccccc3Cl)CCC(C2)C1(C)C (centres undefined),nt,i,nt,nt,nt,nt
CNc1oc(-c2ccco2)nc1C#N,i,i,i,i,?,i
SMILES,p53 reactivation,LDHA block,HEK293 tox,GLP1R inv ag,ClpP mod,GLP-1R agonist
N#Cc1ccc(C(=O)CSc2n[nH]c(=O)n2Cc2ccco2)cc1,i,i,i,i,28µM,i
Cc1cc(C)c2c(-n3cccc3)c(NC(=O)OC(C)C)sc2n1,i,i,i,?,i,i
CCN(CC)c1nc2ccccc2c(N)c1-c1ccccc1,i,?,i,2.5µM,i,i
COC(=O)c1ccc(CSc2ncnc3c2sc2nc(N4CCOCC4)c4c(c23)CCCC4)o1,nt,i,i,i,?,i
Cc1ccc(NC(=O)C(OC(=O)c2ccc(O)cc2)c2ccccc2)cc1Cl (centres undefined),i,i,i,i,i,i
O=C(Nc1ccccc1)C1CCCN(S(=O)(=O)c2ccc(-n3cnnn3)cc2)C1 (centres undefined),i,i,i,i,i,i
CC(C)(C)c1ccc(NC(=O)Nc2ccc(OCC(=O)N3CCOCC3)cc2)cc1,i,i,i,?,nt,i
Cc1ccc(NC2OC(CO)C(O)C(O)C2O)cc1 (centres undefined),i,i,i,i,i,i
COC(=O)c1[nH]c2ccc(C)cc2c1NC(=O)CCN1CCCC(C)C1 (centres undefined),nt,i,nt,nt,nt,nt
CC(Oc1ccccc1)C(=O)N1CCN(S(=O)(=O)c2ccc(OC(F)(F)F)cc2)CC1 (centres undefined),nt,i,i,i,i,i
C=CCNC(=S)N/N=C/C1=CCC2CC1C2(C)C (centres undefined),nt,i,nt,nt,nt,nt
NNC(=O)c1cncn1-c1ccc(F)cc1,i,i,?,?,nt,i
Cc1c(C)n(Cc2ccc(F)cc2)c2ccc(C(=O)NCCCN3CCOCC3)cc12,i,i,i,?,i,i
Cc1ccc(C(=O)NCCn2c(N)c(C#N)c3nc4ccccc4nc32)cc1,i,i,i,i,22µM,i
Cc1cccc(-c2noc(-c3csc([C@@H]4C[C@H](O)[C@@H](CO)O4)n3)n2)c1,nt,i,i,i,i,i
COc1ccc(C2NCCc3c2[nH]c2ccccc32)cc1CN1CCc2cc(OC)c(OC)cc2C1C (centres undefined),i,i,?,8.9µM,i,i
COc1ccccc1C(=O)N/N=C(\C)c1ccc(NC(=O)Cc2ccccc2)cc1,?,i,i,?,i,i
CC(C)(C)OC(=O)N1CCC(c2c(C(=O)N3CCCCC3)cnn2-c2ccc(Cl)cc2)CC1,nt,i,i,i,i,nt
CSc1ccc(-c2cc(=O)c3ccccc3o2)cc1,?,i,i,i,10µM,i
O=C(Nc1cccc(-c2cn3c(n2)SCC3)c1)c1ccc2ccccc2n1,i,i,i,?,nt,i
CC[C@]12c3[nH]c4ccc(OC)cc4c3CCN1C(=O)C(CC(=O)NCc1cccc(C(F)(F)F)c1)C[C@@H]2C(=O)N1CCN(C(=O)c2ccco2)CC1 (some centres undefined),i,i,i,i,i,i
COc1cccc(C2c3c(ncn(-c4ccncc4)c3=N)Oc3ccc4ccccc4c32)c1 (centres undefined),nt,i,nt,nt,nt,nt
C/C(=N\NC(=O)CNc1cccc(C(F)(F)F)c1)c1cccc(Br)c1,i,i,i,i,i,i
CCC(NC(=O)c1ccccc1O)c1ccccc1 (centres undefined),i,i,i,i,32µM,i
CCCc1ccc(OCCNC(=O)C2CCCCC2)cc1,i,i,i,?,nt,i
